High-throughput results: PubChem, National Center for Advancing Translational Sciences (NCATS)
Rows were chosen to be rich in hits. Some 4.6% of all compounds tested hit in one or more screens of this group.
Tau fibril FP: qHTS for Inhibitors of Tau Fibril Formation, Fluorescence Polarization; Potency, µM (doses to about 57.7 µM), for the others: at the top dose activity, negative = inhibition, usual class: inhibitors; Microtubule-associated protein tau (Homo sapiens), P10636; 280,000 compounds, 0.39% hits; K18 P301L tau heparin fibrillization, Alexa594 FP, 6 h; note: potency is the fitted concentration of half-maximal effect; nearly all actives have a fitted effect of over 55% in size
Target sequence (P10636 561-689 P618L limits assumed): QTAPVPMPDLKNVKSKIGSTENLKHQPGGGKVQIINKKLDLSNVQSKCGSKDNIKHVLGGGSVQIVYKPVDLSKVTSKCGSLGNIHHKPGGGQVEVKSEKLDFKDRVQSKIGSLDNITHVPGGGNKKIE
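Compound effects on tau fibrillization are measured by Alexa 594 fluorescence polarization (ex 555, em 632 nm). K18 P301L tau is used at 15 uM with 0.24 uM labeled tracer, and 20 uM heparin induces aggregation over 6 hr at 37 C.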
TRb SRC2 PPI: qHTS for Inhibitors of the Interaction of Thyroid Hormone Receptor and Steroid Receptor Coregulator 2 | TRbeta-SRC2 peptide binding, fluorescence polarization; receptor liganded with 1 µM T3 | Potency, µM (top dose mostly 106 µM), inactives show at the top dose activity change, negative = inhibition, most hits filed as inhibitors | AID 1469, 2008 | 280,000 compounds, 0.065% hits;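 note: potency is the fitted concentration of half-maximal effect; plate controls were bound peptide for no effect and peptide without receptor for full effect; nearly all actives have a fitted effect of over 50% in size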
Target sequence (P10828 whole entry, looked up): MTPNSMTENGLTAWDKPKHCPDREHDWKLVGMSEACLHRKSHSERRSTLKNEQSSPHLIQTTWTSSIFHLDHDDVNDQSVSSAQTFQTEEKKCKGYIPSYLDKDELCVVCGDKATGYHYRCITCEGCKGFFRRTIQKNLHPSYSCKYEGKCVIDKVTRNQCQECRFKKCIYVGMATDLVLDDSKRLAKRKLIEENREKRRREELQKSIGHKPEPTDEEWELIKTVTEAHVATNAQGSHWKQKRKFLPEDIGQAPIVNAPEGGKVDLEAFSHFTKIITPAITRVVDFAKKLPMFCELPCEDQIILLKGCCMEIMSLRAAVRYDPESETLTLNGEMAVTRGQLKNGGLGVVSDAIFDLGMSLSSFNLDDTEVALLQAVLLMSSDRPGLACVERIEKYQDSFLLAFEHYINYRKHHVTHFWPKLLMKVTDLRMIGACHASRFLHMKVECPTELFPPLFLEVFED
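TRb LBD 0.6 uM + Texas Red SRC2 peptide 20 nM, 1 uM T3, Tris buffer w/ 5% DMSO; compound pinned, 5 h RT; FP read ex 555/em 632; normalized to unbound and bound controls.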
PNC assembly inh: High Content Assay for Compounds that inhibit the Assembly of the Perinucleolar Compartment; 140,000 compounds, 3.1% hits; activity change (PNC), negative = inhibition, % at 10 µM; PC3M PTB-GFP, PNC prevalence imaging, 16 h; active compounds read low;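 active = readout at or below -70, meaning at least 70% loss of cells showing the perinucleolar compartment, a nuclear body marking cancer cells; inconclusive = readout between -30 and a set limit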;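 note: plate controls were DMSO wells for no effect and camptothecin positive control wells for full effect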
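Compounds are pinned in duplicate onto adhered PC3M cells stably expressing GFP-tagged PTB and incubated 16 h at 37 C. Cells are then fixed, nuclei stained with Hoechst, and PNC-positive cells counted.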
TexasRed fluor: Total Fluorescence Counterscreen for Inhibitors of the Interaction of Thyroid Hormone Receptor and Steroid Receptor Coregulator 2; TRb/SRC2 Texas Red total fluorescence interference; Potency, µM (top dose mostly 106 µM), without a hit: top-dose fluorescence change, negative = quenching; 280,000 compounds, 0.29% hits; active = well fitted curve in either direction with a large enough effect; inconclusive = small, poorly fitted or top-dose-only effect; note: potency is the fitted concentration of half-maximal effect
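Human TRb ligand-binding domain at 0.6 uM with 20 nM Texas Red SRC2 peptide in Tris buffer containing 1 uM T3 and 5% DMSO, incubated with compound 5 h at ambient temperature. Total fluorescence (555/632 nm) calculated as parallel + 2 × perpendicular.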
Tau fluor cs: Counterscreen qHTS for Inhibitors of Tau Fibril Formation, Fluorescence Polarization | tau K18 P301L Alexa594 fluorescence, heparin fibrillization | Potency, µM (doses to about 57.7 µM), for the others: at the highest dose activity change, negative = decrease | 280,000 compounds, 0.93% hits | AID 1463, 2008; note: potency is the fitted concentration of half-maximal effect; nearly all actives have a fitted effect of over 55% in size
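Human K18 P301L tau (15 uM unlabeled plus 0.24 uM Alexa 594-labeled, final) in 100 mM sodium acetate pH 7 was mixed with compound and 20 uM heparin and incubated 6 hr at 37 C.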
Tau ThT inhib: qHTS for Inhibitors of Tau Fibril Formation, Thioflavin T Binding. 270,000 compounds, 2.1% hits. recombinant tau K18 P301L (four-repeat tau fragment), heparin-induced fibrillization, ThT fluorescence. Microtubule-associated protein tau (Homo sapiens), P10636. Potency, µM (series often up to 57.4 µM), inactives show at the highest dose activity, negative = inhibition, hits mostly inhibitors; note: potency is the fitted concentration of half-maximal effect; nearly all actives have a fitted effect of over 55% in size
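Recombinant human tau K18 fragment […] carrying P301L, 15 uM unlabeled plus 0.24 uM Alexa 594-labeled, was fibrillized with 20 uM heparin in 100 mM sodium acetate pH 7 for 6 hr at 37 C; 30 uM ThT fluorescence read after 1 hr.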
* marks the source's active call; other numbers are inactive results; ? = inconclusive; nt = not tested or not shown; [ ] = remark or other dose. Unless noted, calls come from the whole dose curve; as a rule, active = well fitted curve in the direction sought with a large enough effect; inconclusive = small, poorly fitted or top-dose-only effect, or another doubt; inactive = no such curve, though single readings can be large; an effect the other way counts as inactive or inconclusive. Unless noted, % is set by controls: 0 for no effect and ±100 for the full control effect.

SMILES	Tau fibril FP	TRb SRC2 PPI	PNC assembly inh	TexasRed fluor	Tau fluor cs	Tau ThT inhib
NC(=O)CCn1c2ccccc2c2ccccc21	5%	-4%	nt	-3%	5%	0%
Cc1cccc(OCC(=O)Nc2nc3ccc([N+](=O)[O-])cc3s2)c1C	-1%	-10%	?	2%	-19%	-15%
CC(=O)c1ccc(NC(=O)Cn2c3ncccc3c(=O)n2-c2ccc(C)cc2)cc1	?	?	nt	89µM*[quencher]	?	-12%
CC(=O)c1c(N2CCOCC2)nc(=O)n(-c2ccccc2)c1C	7%	-2%	-80*	0%	-15%	-11%
COc1ccc(N2CCN(c3csc4ccc(Cl)cc4c3=O)CC2)cc1	4%	10%	nt	0%	-22%	6.3µM*
Cc1cc(C)c(NC(=O)CN2C(=O)C3(SCC(=O)N3c3ccc(F)cc3)c3ccccc32)c(C)c1 (stereo not given)	-1%	1%	nt	2%	-8%	-1%
COc1cccc(Cn2c(-c3nonc3N)nc3ccccc32)c1	?	3%	-111*	-5%	?	-2%
CC1=NN=C(c2ccccc2)C(c2c[nH]c3ccccc23)N1O (stereo not given)	12%	-8%	-114*	0%	7%	3%
O=C(Nc1cccc2ncccc12)c1ccc(Br)c([N+](=O)[O-])c1	0%	0%	nt	-1%	-19%	?
CCOC(=O)C(Nc1ccc2ccccc2c1)C(=O)OCC	-4%	9%	-28	1%	-2%	0%
CCOc1ccc(CCNc2nc3c(-c4ccc(C)cc4)nnn3c3ccccc23)cc1OCC	-11%	-10%	nt	1%	-29%	-2%
COc1ccc(C(=O)Nc2cccc(OCc3cc(=O)n4c5c(sc4n3)CCCC5)c2)cc1	-4%	-5%	nt	0%	-11%	-7%
Oc1cccc(NC(=S)Nc2cccnc2)c1	1%	-7%	-88*	-2%	-23%	?
NS(=O)(=O)c1ccc(NCc2c(F)cccc2Cl)cc1	0%	-4%	?	-6%	0%	-3%
O=c1c([N+](=O)[O-])c(N2CCCCC2)c2ccccc2n1-c1ccccc1	2%	-1%	8	1%	-6%	-8%
c1ccc(-c2nc(-n3nc4ccccc4n3)nc3ccccc23)cc1	-8%	2%	6	-2%	-20%	?
CCc1cc2c3c(c(=O)oc2cc1OC)CCCC3	-3%	-1%	27	-3%	-5%	?
Fc1ccc(N=C2NN=C(c3cc(F)ccc3F)CS2)cc1	?	-5%	18	?	?	13µM*
CCCOc1ccc(C(=O)C(CN2CCCC2)c2ccccc2)cc1 (stereo not given)	7%	-23%	-113*	1%	-4%	?
CC(C)C1Cc2c(C#N)c(N)sc(=S)c2CO1 (stereo not given)	8%	2%	-11	-3%	?	20µM*
O=C(N/N=C\c1cccc([N+](=O)[O-])c1O)C1COc2ccccc2O1 (stereo not given)	10%	-3%	?	-2%	-13%	7.9µM*
Oc1ccc(/C=N/Nc2nc(-c3cccnc3)nc3ccccc23)c(O)c1	?	9%	nt	-17%	11µM*[quencher]	2.2µM*
O=C(NC1=NCCS1)c1cccc(N2C(=O)c3ccccc3C2=O)c1	-1%	-2%	nt	1%	-3%	-6%
CCCSc1nnc(NC(=O)c2ccco2)s1	2%	-3%	nt	-1%	-7%	-7%
COc1cc(-n2c(C)nc3cc(C(=O)NCCN4CCOCC4)ccc32)cc(OC)c1OC	-4%	3%	15	1%	-8%	-7%
SMILES	Tau fibril FP	TRb SRC2 PPI	PNC assembly inh	TexasRed fluor	Tau fluor cs	Tau ThT inhib
CCc1nnc(NC(=O)CSc2nnc3ncccn23)s1	1%	0%	-82*	-4%	-8%	-16%
COc1ccc(NS(=O)(=O)c2ccc3c(c2)[C@H]2C=CC[C@H]2[C@@H](c2ccc(C(=O)O)cc2)N3)cc1	-17%	10%	nt	-8%	?	25µM*
COc1ccc(Cl)cc1C(Nc1cccnc1)c1ccc2cccnc2c1O (stereo not given)	?	2%	nt	-3%	-21%	28µM*
COC(=O)C1=C(C)C(c2cccs2)NC(=O)N1C (stereo not given)	4%	-1%	-100*	-4%	-2%	-6%
CCOc1ccc(Sc2cc(C(=O)NCCc3ccccc3)c3ccccc3n2)cc1	1%	-24%	nt	-1%	-6%	4%
Cn1c(-c2ccco2)n[nH]c1=S	7%	-1%	nt	-1%	4%	3%
C/C(=N/NS(C)(=O)=O)c1ccc2ccccc2c1	-1%	2%	-103*	-7%	-13%	-14%
Cc1nc2ccccn2c1C(=O)NCc1cccnc1	1%	3%	-85*	-1%	0%	3%
CNc1cccccc1=S	?	1%	5	-5%	-29%	13µM*
CCC(C)[C@H](NC(=O)Nc1ccc(S(N)(=O)=O)cc1)C(=O)OC (stereo not given in full)	0%	-2%	nt	-3%	-1%	5%
CCN(CC)c1ccc(/C=C2\SC(=O)N(C(C)C)C2=O)o1	4%	5%	nt	0%	?	25µM*
COC(=O)NNC(=O)COc1ccc(Cl)cc1	-6%	0%	15	2%	0%	6%
CCCc1cc(C(=O)Cc2ccc(F)cc2)c(O)cc1O	-9%	-20%	17	-1%	?	-5%
O=C(CSc1nc(Nc2ccccc2)nc(N2CCOCC2)n1)Nc1ccc([N+](=O)[O-])cc1	?	5%	?	1%	13µM*[quencher]	?
COc1ccc(N(CC(=O)Nc2cc(OC)ccc2OC)S(=O)(=O)c2c(C)nn(C)c2C)cc1	-13%	-2%	?	-6%	-22%	-10%
COC(=O)Cc1ccc(NC(=O)c2ccc(C(C)(C)C)cc2)cc1	-4%	-1%	?	-6%	?	-26%
CC1(C)CC(=O)C=C(NCC2CCCO2)C1 (stereo not given)	6%	-18%	23	2%	8%	6%
O=C(NC1CCCCC1)C(c1cccs1)N(C(=O)c1ccco1)c1ccc2c(c1)OCCO2 (stereo not given)	3%	-6%	-100*	0%	-6%	-9%
